For some of these results: Results with a measured potency or affinity are listed apart.

Common to all, as to set-up: scale not given: direction of the effect not stated beside the values
In assay [1] the target is Protein translocase subunit SecA (Escherichia coli (strain K12)) (UniProt P10408). The experiment in a line: Assay to Identify E. coli SecA ATPase Inhibitors. It counts as functional. The conditions noted are these: 30 µM.
Assay [2] deals with T1, Ubiquitin-activating enzyme e1, putative (Leishmania donovani (strain BPK282A1)) (UniProt E9BSI1).
T1 sequence (whole entry): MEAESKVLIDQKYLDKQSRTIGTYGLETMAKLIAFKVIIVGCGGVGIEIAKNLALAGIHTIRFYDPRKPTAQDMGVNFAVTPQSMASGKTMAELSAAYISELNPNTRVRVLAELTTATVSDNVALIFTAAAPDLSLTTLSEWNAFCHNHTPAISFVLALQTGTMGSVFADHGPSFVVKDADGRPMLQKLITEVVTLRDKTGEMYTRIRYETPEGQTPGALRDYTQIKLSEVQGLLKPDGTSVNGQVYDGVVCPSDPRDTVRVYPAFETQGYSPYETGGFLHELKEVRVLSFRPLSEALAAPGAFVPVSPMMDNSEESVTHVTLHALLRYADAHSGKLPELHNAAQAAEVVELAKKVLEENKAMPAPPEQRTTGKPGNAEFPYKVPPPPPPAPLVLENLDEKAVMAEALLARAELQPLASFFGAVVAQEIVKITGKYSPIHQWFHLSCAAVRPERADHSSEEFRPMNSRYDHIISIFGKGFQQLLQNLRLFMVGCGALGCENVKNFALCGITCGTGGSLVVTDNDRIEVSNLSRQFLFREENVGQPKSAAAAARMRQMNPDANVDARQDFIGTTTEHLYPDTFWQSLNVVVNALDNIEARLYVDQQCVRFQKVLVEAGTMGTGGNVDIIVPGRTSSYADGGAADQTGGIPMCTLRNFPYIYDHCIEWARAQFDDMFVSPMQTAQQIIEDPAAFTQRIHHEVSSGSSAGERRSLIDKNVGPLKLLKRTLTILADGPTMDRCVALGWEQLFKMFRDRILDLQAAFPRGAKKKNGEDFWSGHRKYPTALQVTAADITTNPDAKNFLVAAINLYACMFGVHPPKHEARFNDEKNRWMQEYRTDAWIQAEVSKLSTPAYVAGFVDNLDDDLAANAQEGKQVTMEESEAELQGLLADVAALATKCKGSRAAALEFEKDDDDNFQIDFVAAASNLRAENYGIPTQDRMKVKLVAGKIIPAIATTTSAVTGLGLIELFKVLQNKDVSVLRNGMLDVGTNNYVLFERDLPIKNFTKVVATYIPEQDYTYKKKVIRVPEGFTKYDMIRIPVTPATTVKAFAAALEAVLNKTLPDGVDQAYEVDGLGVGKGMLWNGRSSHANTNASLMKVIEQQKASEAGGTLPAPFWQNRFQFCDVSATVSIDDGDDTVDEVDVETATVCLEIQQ
The experiment in a line: Leishmania donovani Ubiquitin Activating Enzyme (LdE1). The assay is classed as functional. The note with it: 30 µM.

In assay [3] the target is AMP-activated protein kinase, AMPK (Homo sapiens) (UniProt P54646+O43741+P54619+Q9UGJ0+Q9Y478+Q13131+Q9UGI9). Kind of assay: AMP-dependent Kinase enzyme assay. An in vitro enzyme assay that detects ADP turnover that is directly proportional to AMPK activity. This uses naive AMPK that is activated during the assay with MK-8722. The assay is classed as functional. The conditions noted are these: 30 µM.

For assay [4], the target named is Sialic acid-binding Ig-like lectin 9 (Homo sapiens) (UniProt Q9Y336). Kind of assay: Hs-Siglec9 ALPHAscreen SOP 20170721. The note with it: 10 µM. For orientation: Bead proximity is the source of the signal in Alpha formats.
For a further assay, the system named is Trypanosoma cruzi. The experiment in a line: Trypanosoma cruzi phosphomannomutase and mannose-1-phosphate guanylyltransferase assay. The assay is classed as functional. The note with it: 10 µM.
Assay [5] addresses T2, Arginase-2, mitochondrial (Homo sapiens) (UniProt P78540).
T2 sequence (whole entry): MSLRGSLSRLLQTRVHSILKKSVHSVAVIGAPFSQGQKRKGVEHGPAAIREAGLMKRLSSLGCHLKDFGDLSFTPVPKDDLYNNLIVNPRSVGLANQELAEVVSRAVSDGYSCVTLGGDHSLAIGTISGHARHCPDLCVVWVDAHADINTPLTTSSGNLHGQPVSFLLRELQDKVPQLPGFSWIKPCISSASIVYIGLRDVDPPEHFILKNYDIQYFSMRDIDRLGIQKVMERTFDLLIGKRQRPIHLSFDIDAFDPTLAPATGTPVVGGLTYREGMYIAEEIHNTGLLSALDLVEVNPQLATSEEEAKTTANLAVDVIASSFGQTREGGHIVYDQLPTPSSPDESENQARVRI
The experiment in a line: in vitro enzyme assay to detect the production of urea directly proportional to the activity of Arginase II. Note: in the data most compounds retested in dose-response had high values. The assay is classed as functional. The note with it: 33.3 µM.

The target of assay [6] is T3, Proteasome subunit beta (Trypanosoma cruzi) (UniProt O96673).
T3 sequence (whole entry): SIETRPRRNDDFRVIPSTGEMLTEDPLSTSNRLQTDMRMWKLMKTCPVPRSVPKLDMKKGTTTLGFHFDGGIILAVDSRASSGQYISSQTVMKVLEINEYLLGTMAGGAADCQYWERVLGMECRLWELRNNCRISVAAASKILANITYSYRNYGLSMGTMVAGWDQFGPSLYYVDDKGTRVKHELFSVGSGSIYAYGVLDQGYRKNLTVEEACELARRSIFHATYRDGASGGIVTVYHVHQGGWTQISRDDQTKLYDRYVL
The experiment in a line: Trypanosoma cruzi proteasome chymotrypsin-like activity (TcProtChymo) assay. Note: in the data most compounds retested in dose-response had high values. It counts as functional. The note with it: 9.37 µM.

The species entered for another assay is Homo sapiens. The experiment in a line: To identify inhibition of the IFN signalling (Jak-Stat) pathway via expression of an eGFP reporter gene under the control of an IFN-stimulated response element (ISRE) containing MxA promoter. The conditions noted are these: 30 µM. The assay is classed as functional. For orientation: In a reporter assay the amount or activity of a reporter protein is the signal.

The target of assay [7] is T4, Tyrosyl-tRNA synthetase, putative (Trypanosoma cruzi (strain CL Brener)) (UniProt Q4DSP6).
T4 sequence (whole entry): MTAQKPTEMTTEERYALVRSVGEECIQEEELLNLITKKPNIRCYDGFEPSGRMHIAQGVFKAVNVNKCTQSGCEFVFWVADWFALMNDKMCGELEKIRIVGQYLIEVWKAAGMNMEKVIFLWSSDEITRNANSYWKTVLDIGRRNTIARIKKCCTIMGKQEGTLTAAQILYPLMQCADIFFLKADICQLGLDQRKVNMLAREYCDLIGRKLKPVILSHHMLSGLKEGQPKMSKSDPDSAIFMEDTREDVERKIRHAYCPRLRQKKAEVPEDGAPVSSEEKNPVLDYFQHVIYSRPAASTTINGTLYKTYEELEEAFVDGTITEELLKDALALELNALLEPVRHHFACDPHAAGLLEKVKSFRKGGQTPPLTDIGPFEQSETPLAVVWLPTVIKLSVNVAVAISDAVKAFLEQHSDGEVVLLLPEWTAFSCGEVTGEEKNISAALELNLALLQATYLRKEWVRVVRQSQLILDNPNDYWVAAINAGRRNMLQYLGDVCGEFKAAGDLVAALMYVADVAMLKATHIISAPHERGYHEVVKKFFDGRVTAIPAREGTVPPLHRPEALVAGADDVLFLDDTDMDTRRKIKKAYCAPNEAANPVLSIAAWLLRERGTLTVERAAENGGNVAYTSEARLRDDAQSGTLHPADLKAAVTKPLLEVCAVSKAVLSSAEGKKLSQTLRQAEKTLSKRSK
The experiment in a line: Trypanosoma cruzi tyrosyl tRNA synthetase (TcYRS) _High Tyrosine SOP. Note: in the data most compounds retested in dose-response had high values. The assay is classed as functional. The conditions noted are these: 30 µM.

The target in assay [8] is T4, Tyrosyl-tRNA synthetase, putative (Trypanosoma cruzi (strain CL Brener)). Kind of assay: Trypanosoma cruzi tyrosyl tRNA synthetase (TcYRS) SOP. The assay is classed as functional. The note with it: 30 µM.
In assay [9] the target is Chromo domain-containing protein 1 (Saccharomyces cerevisiae (strain ATCC 204508 / S288c) (Baker's yeast)) (UniProt P32657). Kind of assay: ScCHD-1 Enzyme Inhibition Assay. Note: in the data most compounds retested in dose-response had high values. It counts as functional. The note with it: 30 µM.
Sequence of Chromo domain-containing protein 1 (Saccharomyces cerevisiae (strain ATCC 204508 / S288c) (Baker's yeast)) (P32657 whole entry, the tested form may be a part): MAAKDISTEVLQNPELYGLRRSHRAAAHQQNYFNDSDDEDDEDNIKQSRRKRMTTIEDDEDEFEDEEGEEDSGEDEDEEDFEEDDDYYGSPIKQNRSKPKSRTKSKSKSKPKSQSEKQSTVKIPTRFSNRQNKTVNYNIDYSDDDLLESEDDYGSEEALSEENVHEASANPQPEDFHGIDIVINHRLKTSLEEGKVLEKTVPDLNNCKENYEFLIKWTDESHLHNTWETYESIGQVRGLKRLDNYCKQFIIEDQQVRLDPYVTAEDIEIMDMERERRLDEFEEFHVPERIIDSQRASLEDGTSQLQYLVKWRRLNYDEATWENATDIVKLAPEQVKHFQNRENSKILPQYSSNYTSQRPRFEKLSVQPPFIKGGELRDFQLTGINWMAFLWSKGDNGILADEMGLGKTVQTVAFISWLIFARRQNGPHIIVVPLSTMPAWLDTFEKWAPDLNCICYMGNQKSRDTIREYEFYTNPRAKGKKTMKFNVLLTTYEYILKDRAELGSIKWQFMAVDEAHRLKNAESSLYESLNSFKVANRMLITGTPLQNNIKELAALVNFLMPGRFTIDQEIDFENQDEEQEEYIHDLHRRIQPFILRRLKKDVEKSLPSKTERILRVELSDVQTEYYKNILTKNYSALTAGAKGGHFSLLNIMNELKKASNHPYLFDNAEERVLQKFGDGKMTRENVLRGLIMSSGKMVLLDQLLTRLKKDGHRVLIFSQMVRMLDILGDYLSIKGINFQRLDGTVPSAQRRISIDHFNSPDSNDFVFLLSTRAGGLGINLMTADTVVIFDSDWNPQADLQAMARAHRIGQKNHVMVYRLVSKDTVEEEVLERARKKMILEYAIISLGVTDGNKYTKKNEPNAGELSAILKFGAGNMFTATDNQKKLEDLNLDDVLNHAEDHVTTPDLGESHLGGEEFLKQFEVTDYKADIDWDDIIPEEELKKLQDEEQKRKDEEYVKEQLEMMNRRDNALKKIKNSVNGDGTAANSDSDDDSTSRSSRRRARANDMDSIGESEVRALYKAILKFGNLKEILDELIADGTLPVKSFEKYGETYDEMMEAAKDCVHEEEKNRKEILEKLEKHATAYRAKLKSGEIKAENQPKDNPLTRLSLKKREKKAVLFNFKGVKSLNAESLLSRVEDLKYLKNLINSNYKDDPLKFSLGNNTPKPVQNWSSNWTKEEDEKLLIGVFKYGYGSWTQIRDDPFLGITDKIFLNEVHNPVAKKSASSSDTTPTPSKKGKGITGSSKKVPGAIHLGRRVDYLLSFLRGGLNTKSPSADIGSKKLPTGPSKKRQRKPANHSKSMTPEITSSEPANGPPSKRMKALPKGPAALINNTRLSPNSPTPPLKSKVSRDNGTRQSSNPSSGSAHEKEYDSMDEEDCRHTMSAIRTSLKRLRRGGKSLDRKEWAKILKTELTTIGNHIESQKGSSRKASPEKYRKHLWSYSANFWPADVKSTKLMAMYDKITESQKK

Sequence of Sialic acid-binding Ig-like lectin 9 (Homo sapiens) (Q9Y336 whole entry): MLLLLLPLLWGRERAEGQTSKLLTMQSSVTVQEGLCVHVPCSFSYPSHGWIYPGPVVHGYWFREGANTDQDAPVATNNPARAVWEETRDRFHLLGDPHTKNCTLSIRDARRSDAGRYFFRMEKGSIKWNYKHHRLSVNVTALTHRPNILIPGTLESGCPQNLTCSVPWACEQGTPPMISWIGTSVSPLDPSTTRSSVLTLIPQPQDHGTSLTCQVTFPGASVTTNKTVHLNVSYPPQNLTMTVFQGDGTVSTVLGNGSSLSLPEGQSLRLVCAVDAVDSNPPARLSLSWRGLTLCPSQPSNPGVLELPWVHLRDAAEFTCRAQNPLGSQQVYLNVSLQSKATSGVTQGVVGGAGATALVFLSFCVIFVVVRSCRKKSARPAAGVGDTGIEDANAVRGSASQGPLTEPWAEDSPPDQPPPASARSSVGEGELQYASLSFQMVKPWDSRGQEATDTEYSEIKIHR
Sequence of Protein translocase subunit SecA (Escherichia coli (strain K12)) (P10408 whole entry): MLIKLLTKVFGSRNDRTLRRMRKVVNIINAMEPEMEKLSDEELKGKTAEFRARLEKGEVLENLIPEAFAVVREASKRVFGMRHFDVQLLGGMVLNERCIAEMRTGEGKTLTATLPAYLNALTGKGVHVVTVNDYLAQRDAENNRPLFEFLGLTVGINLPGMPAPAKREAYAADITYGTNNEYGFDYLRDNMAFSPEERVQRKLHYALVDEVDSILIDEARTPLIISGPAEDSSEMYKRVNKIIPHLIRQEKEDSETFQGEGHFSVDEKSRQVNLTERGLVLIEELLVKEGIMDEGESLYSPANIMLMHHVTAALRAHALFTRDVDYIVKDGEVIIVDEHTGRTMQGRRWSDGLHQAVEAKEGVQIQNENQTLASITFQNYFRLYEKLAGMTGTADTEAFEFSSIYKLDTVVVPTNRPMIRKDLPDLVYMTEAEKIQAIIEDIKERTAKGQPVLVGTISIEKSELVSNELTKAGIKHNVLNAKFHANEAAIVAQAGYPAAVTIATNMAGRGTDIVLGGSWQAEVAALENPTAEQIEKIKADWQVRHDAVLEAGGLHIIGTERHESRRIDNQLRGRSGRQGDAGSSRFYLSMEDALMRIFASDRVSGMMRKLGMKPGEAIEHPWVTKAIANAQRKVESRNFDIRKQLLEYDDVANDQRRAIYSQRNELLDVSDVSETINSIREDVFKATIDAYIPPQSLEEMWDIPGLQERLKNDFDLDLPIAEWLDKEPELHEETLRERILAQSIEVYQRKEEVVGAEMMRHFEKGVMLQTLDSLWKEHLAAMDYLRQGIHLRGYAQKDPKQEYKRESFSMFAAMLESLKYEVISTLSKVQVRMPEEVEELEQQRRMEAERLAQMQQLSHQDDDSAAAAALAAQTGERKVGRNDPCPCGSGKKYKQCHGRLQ

As for `O=C1CC[C@H]2[C@H](CCN2C(=O)C2CCCO2)N1Cc1ccncc1` (stereo partly drawn), the Percent Effect in [1] is -2.88%; in [2] it was 22.7%; in assay [3] it was -8.21%; in assay [4], -5.26%; in the assay with Trypanosoma cruzi it was 2.36%; in assay [5] it was -8.63%. For the same molecule, the Percent Effect is 14.1% in assay [6]; 12.9% in the assay filed under Homo sapiens; 1.06% in assay [7]; 7.69% in [8]; -8.01% in assay [9].

As to `CCCN1CCN(C(=O)c2cnccn2)[C@H]2CS(=O)(=O)C[C@H]21`, the Percent Effect in assay [1] was -2.77%; in assay [2], 2.7%; in [3], -5.74%; in [4], 30.7%; in the assay with Trypanosoma cruzi it was 3.86%; in assay [5], 2.38%. Also, the Percent Effect in assay [6] is 2.93%; in the assay listed under Homo sapiens, 6.26%; in assay [7], 4.76%; in assay [8] it was 12.2%; in [9] it was -5.99%.

Regarding `O=C(c1cccnc1)N1C[C@@H]2CC[C@H](C1)N(Cc1cc(F)ccc1F)C2`, the Percent Effect in assay [1] was 0.34%; in assay [2] it was 11%; in assay [3], 29.4%; in assay [4], -0.061%; in the assay with Trypanosoma cruzi it was 3.33%; in assay [5], 0%. Also, the Percent Effect in assay [6] was 10.3%; in the assay filed under Homo sapiens, 21.9%; in [7] it was 7.53%; in assay [8], 15%; in assay [9], -7.41%.

With `CSCc1cccc(S(=O)(=O)NCCCn2ccnc2)c1`, the Percent Effect in assay [1] was -5.68%; in [2], -23.4%; in [3], -1.48%; in assay [4], 6.2%; in the assay with Trypanosoma cruzi it was 1.67%; in [5], -6.9%. In addition, the Percent Effect in assay [6] was 2.16%; in the assay filed under Homo sapiens, 2.79%; in assay [7], 7.53%; in [8], 21%; in [9], -1.53%.

Take `Cc1nccc(N2CCC(=O)N(Cc3ccc(F)cc3)C(C(C)C)C2)n1` (stereo not drawn): the Percent Effect in assay [1] was -2.94%; in assay [2] it was 1.39%; in assay [3] it was 1.69%; in [4], -1.4%; with Trypanosoma cruzi, -1.07%; in assay [5], -0.883%. Also, the Percent Effect in [6] was 4.56%; in the assay listed under Homo sapiens it was -6.54%; in assay [7], 0%; in assay [8], 2.56%; in assay [9], 1.68%.

Turning to `CCN(Cc1ccc2c(c1)OCCO2)C(=O)NC(C)Cn1ccnc1` (stereo not drawn), the Percent Effect in assay [1] was -0.244%; in assay [2] it was 23.4%; in [3], -1.99%; in [4], -9.3%; in the assay with Trypanosoma cruzi, -9.74%; in [5], 3.56%. The Percent Effect in assay [6] was 10.8%; in the assay filed under Homo sapiens, 19.8%; in assay [7], 3.88%; in [8], 9.76%; in assay [9] it was -7.71%.

Take `O=C(NCCN1CCc2ccccc2C1)c1scnc1Cl`: the Percent Effect was -2.6% in assay [1]; 13.2% in assay [2]; -2.29% in assay [3]; -8.63% in [4]; 6.26% in the assay on Trypanosoma cruzi; -3.24% in assay [5]. The Percent Effect is 18% in [6]; 6.79% in the assay listed under Homo sapiens; -6.4% in assay [7]; 23.5% in [8]; -6.08% in [9].

`Cn1cc(C2CC(=O)NC23CCN(CC2CC2)CC3)cn1` (stereo not drawn): the Percent Effect in assay [1] was -4.62%; in [2] it was 5.33%; in assay [3], -4.75%; in [4] it was 13.8%; in the assay on Trypanosoma cruzi, 2.32%; in [5], 4.12%. The Percent Effect in assay [6] is 10.1%; in the assay filed under Homo sapiens it was 0.353%; in [7] it was 1.04%; in assay [8], 10%; in assay [9] it was -6.87%.

(Values after ChEMBL document CHEMBL3988442, “University of Dundee, Small-Polar-MMV Screening Library” (2021).)
